Bioassay records deposited in PubChem BioAssay by National Center for Advancing Translational Sciences (NCATS).
TDP1 cell CPT – DT40-hTDP1 cell growth loss with CPT. chicken DT40 Tdp1-/-;hTDP1 cells + 20 nM CPT, ATP luminescence, 48 h. Potency, µM (titrated, usually from 46.2 µM), inactives show at the highest dose activity change, negative = growth inhibition, hits mostly inhibitors. 12% of 420,000 active; further: potency means the concentration at half of the fitted maximal effect; nearly all actives have a fitted effect of over 55% in size
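Cell growth measured by CellTiter-Glo luminescence after a minimum 48 h, 37 C compound exposure with 20 nM CPT in Tdp1-knockout DT40 cells stably expressing hTDP1, seeded 400/well; qHTS titration format.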
12-LOX inh – blocks human arachidonate 12S-lipoxygenase. purified 12hLO, xylenol orange hydroperoxide absorbance. Potency, µM (series often up to 108 µM), for the others: at the top dose activity change, negative = inhibition, usual class: inhibitors. 1.1% of 580,000 active; further: potency means the concentration at half of the fitted maximal effect
Target sequence (P18054 whole entry, looked up): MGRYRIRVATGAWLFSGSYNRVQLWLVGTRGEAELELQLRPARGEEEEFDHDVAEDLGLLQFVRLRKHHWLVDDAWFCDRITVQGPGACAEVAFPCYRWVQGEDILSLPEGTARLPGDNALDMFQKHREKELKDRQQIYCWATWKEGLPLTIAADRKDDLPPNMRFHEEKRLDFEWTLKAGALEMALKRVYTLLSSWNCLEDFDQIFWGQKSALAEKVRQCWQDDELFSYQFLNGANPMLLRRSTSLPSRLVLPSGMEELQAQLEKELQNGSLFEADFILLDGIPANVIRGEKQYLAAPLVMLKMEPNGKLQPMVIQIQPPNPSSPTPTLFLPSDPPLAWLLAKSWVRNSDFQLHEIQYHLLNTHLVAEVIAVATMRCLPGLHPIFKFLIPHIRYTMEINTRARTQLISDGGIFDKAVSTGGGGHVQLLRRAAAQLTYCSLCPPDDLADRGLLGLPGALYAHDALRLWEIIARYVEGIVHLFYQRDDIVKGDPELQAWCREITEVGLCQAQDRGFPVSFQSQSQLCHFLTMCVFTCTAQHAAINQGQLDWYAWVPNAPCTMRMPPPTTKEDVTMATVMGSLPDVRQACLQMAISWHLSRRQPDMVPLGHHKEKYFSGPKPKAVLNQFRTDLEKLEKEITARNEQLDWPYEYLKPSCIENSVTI
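Hydroperoxide product was detected by ferrous iron/xylenol orange as the 573 to 405 nm absorbance ratio. Arachidonic acid at 40 uM (final) was turned over for 30 min at room temperature by 150 nM human 12hLO, pH 7.0 Hepes buffer, after 15 min compound preincubation.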
TDP1 cell noCPT – qHTS for Inhibitors of human tyrosyl-DNA phosphodiesterase 1 (TDP1): qHTS in cells in absence of CPT. 15% of 420,000 active. DT40 Tdp1-/- hTDP1 cells, no CPT, ATP luminescence, 48 h. Potency, µM (top dose mostly 46.2 µM), for inactives: at the top dose activity change, negative = growth inhibition, usual class: inhibitors. AID 686978, 2013; further: potency means the concentration at half of the fitted maximal effect; nearly all actives have a fitted effect of over 55% in size
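Luminescent ATP content (CellTiter-Glo) served as the growth readout. Knockout chicken DT40 cells expressing human TDP1 were exposed to compounds without camptothecin for a minimum 48 hr at 37 °C.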
IL1B secr inh – inflammasome signaling inhibition, IL-1 beta readout; 4.7% of 360,000 active; activity change, % at 57.5 µM; THP-1 LPS/ATP IL-1B secretion, AlphaLISA, 16 h; stronger effect = lower value; in the data active means activity change below about -50%; inconclusive means mostly about -30% to -49%
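Secreted IL-1B measured by AlphaLISA bead assay after 16 h compound exposure of THP-1 cells; compounds (final up to 57.5 uM) added 1 h before LPS (250 ng/mL) and ATP (1.25 mM) stimulation; lower signal means less secretion.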
HT1080-NT tox – kills 2HG-producing HT-1080-NT fibrosarcoma cells | AID 686970 | HT-1080-NT fibrosarcoma viability, CellTiter-Glo ATP luminescence, 48 h | 1.6% of 360,000 active | Potency, µM (top dose mostly 46.1 µM), inactives show at the top dose activity, negative = less viability, usual class: cytotoxic;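 further: NT is the 2HG producing partner of a matched IDH1 knockdown line; potency means the concentration at half of the fitted maximal effect; 0% = DMSO-treated cells and -100% = media-only wells without cells; nearly all actives have a fitted effect of over 55% in size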
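Toxicity toward the 2HG-producing NT line was scored as %Activity, normalised to DMSO and no-cell wells, from CellTiter-Glo luminescence after 48 hours' treatment.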
HT1080 IDH1KD tx – kills HT-1080 cells with IDH1 knockdown | Potency, µM (titrated, usually from 46.1 µM), for inactives: at the highest dose activity, negative = toxicity, actives largely listed as cytotoxic | HT-1080 IDH1 knockdown viability, ATP luminescence, 48 h | 2% of 360,000 active;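 further: potency means the concentration at half of the fitted maximal effect; 0% = DMSO wells and -100% = cell-free medium wells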
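Using the IDH1-knockdown HT-1080 line run in the same batch and compound series as the NT line, viability after 48 h at 37 °C was determined by CellTiter-Glo luminescence and expressed as % activity.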
* marks the source's active call; other numbers are inactive results; ? = inconclusive; . = no result given; [ ] = dose if it differs, or a comment. Many of the other results were omitted from the sample, so hits are more common in it than they were. Unless noted, the call rests on the fitted dose curve; in most records, active means well fitted curve in the direction sought with a large enough effect; inconclusive means small, poorly fitted or top-dose-only effect, or another doubt; inactive means no such curve, though single readings can be large; an effect the other way counts as inactive or inconclusive. Unless noted, on the % scale 0 is the no-effect control and ±100 the full control effect.

SMILES	TDP1 cell CPT	12-LOX inh	TDP1 cell noCPT	IL1B secr inh	HT1080-NT tox	HT1080 IDH1KD tx
COc1cc(C(=O)NC(C)c2cccc3ccccc23)cc(OC)c1OC (stereo not drawn)	?	?	21µM*	-57*	-3%	0%
COc1ccc(OC)c(CNC(=O)C(C)n2c(C)c3cnn(-c4ccccc4)c(=O)c3c2C)c1 (stereo not drawn)	?	-10%	12µM*	.	.	.
COc1cc(OC)cc(-c2sc3ccc(OC)cc3c2-c2ccc(OCCN3CCCCC3)cc2)c1	?	.	?	-23	?	-29%
Cc1cc(C(=O)CSc2nc3ccc(Cl)cc3[nH]2)c(C)n1CC1CCCO1 (stereo not drawn)	9.2µM*	-2%	5.8µM*	-12	-18%	?
COc1ccc(Nc2nnc(SCC(=O)c3cc(C)n(CC4CCCO4)c3C)s2)cc1 (stereo not drawn)	18µM*	-8%	?	1	-15%	-12%
CC(=O)c1ccc(N2CCN(C(C(=O)O)c3c[nH]c4cc(NC(=O)C(C)C)ccc34)CC2)cc1 (stereo not drawn)	.	-25%	.	.	.	.
COc1cc2ccc(=O)oc2c(OC)c1OC	-5%	.	-12%	.	.	.
Cc1ccc(CNC(=O)C(=O)NCCC2CCCCN2S(=O)(=O)c2ccc(C)cc2)cc1 (stereo not drawn)	23µM*	-17%	?	13	-1%	-8%
CCC1(C)CC(=O)c2c(ccc3oc(C(=O)NCc4ccccc4)c(C)c23)O1 (stereo not drawn)	29µM*	-3%	16µM*	.	.	.
COc1ccc(CN(C)C(C)C(=O)Nc2ccc([N+](=O)[O-])cc2Cl)cc1OC (stereo not drawn)	26µM*	-4%	9.2µM*	5	-12%	-14%
CN(C)C(=O)c1cccc(NC(=O)c2ccc(-c3ccccc3)cc2)c1	.	4%	.	.	.	.
Nc1ccc2oc3ccc(N)cc3c(=O)c2c1	4%	-3%	-7%	-73*	-3%	3%[9.24 µM]
CC(C)Oc1ccc(S(=O)(=O)N2CCOCC2)cc1NC(=O)Cc1ccsc1	21µM*	3%	?	-7	-3%	-1%
CC(C)n1ccc2c(NC(=O)C[C@H]3NC(=O)c4ccccc4NC3=O)cccc21	.	3%	.	.	.	.
COc1ccc(-c2ccc(C(c3c(C)[nH][nH]c3=O)c3c(C)[nH][nH]c3=O)o2)c([N+](=O)[O-])c1	?	-37%	23µM*	-74*	8.2µM*	26µM*
Cc1ccc(C(=O)Nc2nc3ccc(S(=O)(=O)N4CCCC4)cc3s2)cc1	-2%	-14%	-12%	.	.	.
CC(C)c1ccc(S(=O)(=O)/N=C2/C=C(Sc3ncn[nH]3)C(=O)c3ccccc32)cc1	2.6µM*	.	3.3µM*	-100*	2.9µM*	4.6µM*
CCOc1ccc(N2CC(c3nc4ccccc4n3CCCOc3ccc(OC)cc3)CC2=O)cc1 (stereo not drawn)	?	-16%	8.2µM*	.	.	.
COc1cccc(CC(=O)Nc2ccc3c(c2)OC2(CCCC2)O3)c1	18µM*	-1%	?	0	-4%	0%
COc1ccc(/C=C/C(=O)c2ccc(O)c(CCCl)c2)cc1C	.	32µM*	.	.	.	.
CCOC(=O)C1=C(Nc2ccc(OC)cc2)C(N)=NC1=N	3.7µM*	1%	1.3µM*	59	2.3µM*	5.2µM*
COc1cc(CNc2ccc3[nH]c(=O)[nH]c3c2)ccc1OCc1ccc(C)cc1	?	?	?	?	-16%	?
COc1ccccc1-c1c(C)nn2c(N3CCCCCC3)cc(C)nc12	16µM*	-17%	18µM*	-77*	?	?
CC(C)(C)c1ccc(C(=O)Nc2ccc(CN3CCS(=O)(=O)CC3)cc2)cc1	16µM*	178%	21µM*	-60*	-4%	?
O=C(Nc1ccc(Br)cc1)C1CCCN(S(=O)(=O)c2cccnc2)C1 (stereo not drawn)	23µM*	11%	26µM*	7	-3%	-1%
